# Experimental data reported in PubChem BioAssay (Tox21).
# Unmarked numbers belong to inactive results. Inconclusive results are not listed. Where a call stands in place of a potency, no number is given. Activity calls are given as the source filed them. Unless noted, the call rests on the fitted dose curve; in most records, active means well fitted curve in the direction sought with a large enough effect in the repeat runs; inconclusive means weak or mixed curves; inactive means no such curve, though single readings can be large; an effect the other way counts as inactive or inconclusive.
# Tests used:
# [1] = qHTS assay to identify small molecule antagonists of the estrogen receptor beta (ER-beta) signaling pathway - cell viability counter screen (AID 1259382);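 further: HEK293T cells carrying ER-beta-UAS-bla reporter stimulated with estradiol; series mostly up to about 92 µM; nearly all actives have a fitted effect of over 55% in size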
# Summary of the method: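 ER-beta-UAS-bla HEK293T cells (2,000/well, 2% charcoal-stripped FBS) were pre-incubated 6 hr at 37C, then given compound plus 1nM final 17-beta-estradiol for 16 hr. Viability was read in the same wells by CellTiter-Glo luminescence after 30 min at room temperature.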
# [2] = qHTS assay to identify small molecule agonists or antagonists of the thyroid stimulating hormone receptor (TSHR) signaling pathway - wild type cell line counter screen (AID 1259384; calls by dose curve)
# Summary of the method: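 Wild-type HEK293 cells were plated 18 h at 37 C/5% CO2, pin-dosed with compound plus Ro20-1724 medium, held 30 min at room temperature, then given cAMP-d2 and anti-cAMP-cryptate; fluorescence was read after 1 h. Fifteen concentrations, triplicate.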
# [3] = qHTS assay to identify small molecule agonists of the estrogen receptor alpha (ER-alpha) signaling pathway in the presence of an antagonist - cell viability counter screen (AID 1259386);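 further: cells exposed to compounds for 22 h at 37 °C before the viability read; nearly all actives have a fitted effect of over 30% in size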; further: potency means the concentration at half of the fitted maximal effect; on activity change, negative = cytotoxicity: series mostly up to about 92 µM
# Summary of the method: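 VM7Luc4E2 cells (endogenous full-length ER-alpha, 4×ERE-luciferase) were held 5 days in phenol red-free medium with 10% charcoal-stripped FBS, plated, then given 10.0nM ICI-182,780 and compounds at 15 concentrations for 22hr at 37C; viability read by CellTiter-Fluor fluorescence.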
# [4] = molecular target: Progesterone receptor (Homo sapiens) (UniProt P06401); assay: qHTS assay to identify small molecule agonists of the progesterone receptor (PR) signaling pathway (AID 1346784; calls by dose curve; further: nearly all actives have a fitted effect of over 30% in size)
# Summary of the method: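 PR-UAS-bla HEK 293T cells carrying a UAS-driven beta-lactamase reporter were seeded in medium with 2% charcoal-stripped FBS, preincubated 6 hr at 37C, then exposed to compounds in DMSO for 16 hr; agonism was read by LiveBLAzer B/G FRET fluorescence.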
# [5] = molecular target: Progesterone receptor (Homo sapiens) (UniProt P06401); assay: qHTS assay to identify small molecule antagonists of the progesterone receptor (PR) signaling pathway (AID 1346795; active means well fitted inhibition curve with a large enough effect in the signal ratio in the repeat runs, not every such curve was filed as active; the % refers to the signal ratio; further: potency means the concentration at half of the fitted maximal effect)
# Summary of the method: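 PR-UAS-bla HEK293T cells carrying a UAS-driven beta-lactamase reporter were plated in medium with 2% charcoal-stripped FBS and rested 6 hr at 37C. Compounds were added with 1 nM R5020 (final) for 16 hr, then FRET substrate loaded 2 hr at room temperature.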
# [6] = qHTS assay to identify small molecule antagonists of the progesterone receptor (PR) signaling pathway - cell viability counter screen (AID 1346798); further: series mostly up to about 92 µM; nearly all actives have a fitted effect of over 50% in size
# Summary of the method: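 PR-UAS-bla HEK293T cells in medium with 2% charcoal-stripped FBS were treated with compounds plus R5020 for 16 hr at 37C. Cell viability was then read by CellTiter-Glo luminescence after 30 min at room temperature in the same wells.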
# [7] = qHTS assay to identify small molecule agonists of the progesterone receptor (PR) signaling pathway - cell viability counter screen (AID 1346799; calls by dose curve; further: nearly all actives have a fitted effect of over 45% in size)
# Summary of the method: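 PR-UAS-bla HEK293T cells, 3,000 per well in medium with 2% charcoal-stripped FBS, were preincubated 6 hr at 37C, then exposed to compounds for 16 hr; viability was read as CellTiter-Glo luminescence after 30 min at room temperature.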
# [8] = qHTS assay to identify small molecule antagonists of the TGF-beta/Smad signaling pathway - cell viability counter screen (AID 1346824); further: nearly all actives have a fitted effect of over 50% in size
# Summary of the method: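 SBE-bla HEK 293T cells were plated overnight at 37 C, then given compounds in DMSO plus TGF-beta1 (added as 0.25 ng/mL solution) for 5 hr. After the bla read, CellTiter-Glo was added to the same wells and luminescence read after 30 min at room temperature.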
# [9] = molecular target: Thyrotropin receptor (Homo sapiens) (UniProt P16473); assay: qHTS assay to identify small molecule antagonists of the thyroid stimulating hormone receptor (TSHR) signaling pathway (AID 1259385; calls by dose curve; further: nearly all actives have a fitted effect of over 20% in size)
# Summary of the method: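 TSHR-HEK293 cells were plated and held 18 h at 37C/5% CO2, then given compound plus Ro20-1724 and stimulated with TSH at 1.5 ng/mL final. After 30 min at room temperature, cAMP was detected with cAMP-d2/anti-cAMP-cryptate (1 h) by fluorescence.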
# [10] = molecular target: Estrogen receptor (Homo sapiens) (UniProt P03372); assay: qHTS assay to identify small molecule agonists of the estrogen receptor alpha (ER-alpha) signaling pathway in the presence of an antagonist (AID 1259383; calls by dose curve; further: top concentration of the series differs between compounds; nearly all actives have a fitted effect of over 15% in size)
# Summary of the method: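 VM7Luc4E2 cells (endogenous full-length ER-alpha, 4×ERE-luciferase) were precultured 5 days in phenol red-free medium with 10% charcoal-stripped FBS, given 10.0nM ICI-182,780 (final), then treated with compounds at 15 concentrations for 22hr at 37C; luminescence read with ONE-Glo.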
# Thyrotropin receptor (Homo sapiens), sequence (P16473 whole entry, looked up): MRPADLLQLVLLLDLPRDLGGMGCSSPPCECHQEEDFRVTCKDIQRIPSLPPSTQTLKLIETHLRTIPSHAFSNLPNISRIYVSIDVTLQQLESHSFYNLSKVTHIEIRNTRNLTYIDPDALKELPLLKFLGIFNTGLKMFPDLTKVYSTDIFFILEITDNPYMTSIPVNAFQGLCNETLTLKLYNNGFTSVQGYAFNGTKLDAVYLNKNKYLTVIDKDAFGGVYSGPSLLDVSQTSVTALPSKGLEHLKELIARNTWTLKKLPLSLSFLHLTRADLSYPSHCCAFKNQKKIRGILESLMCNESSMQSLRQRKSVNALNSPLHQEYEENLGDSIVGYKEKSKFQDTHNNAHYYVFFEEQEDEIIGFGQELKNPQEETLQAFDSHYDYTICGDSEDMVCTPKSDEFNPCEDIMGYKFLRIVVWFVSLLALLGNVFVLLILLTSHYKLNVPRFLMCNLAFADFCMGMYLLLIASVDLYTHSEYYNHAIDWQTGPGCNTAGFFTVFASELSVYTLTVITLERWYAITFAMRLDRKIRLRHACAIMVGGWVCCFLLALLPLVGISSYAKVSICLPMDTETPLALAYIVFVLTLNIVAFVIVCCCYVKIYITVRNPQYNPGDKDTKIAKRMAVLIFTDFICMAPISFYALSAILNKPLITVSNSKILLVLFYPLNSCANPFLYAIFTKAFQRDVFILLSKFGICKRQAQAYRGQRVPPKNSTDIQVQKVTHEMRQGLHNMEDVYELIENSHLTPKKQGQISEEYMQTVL
# Progesterone receptor (Homo sapiens), sequence (P06401 whole entry, looked up): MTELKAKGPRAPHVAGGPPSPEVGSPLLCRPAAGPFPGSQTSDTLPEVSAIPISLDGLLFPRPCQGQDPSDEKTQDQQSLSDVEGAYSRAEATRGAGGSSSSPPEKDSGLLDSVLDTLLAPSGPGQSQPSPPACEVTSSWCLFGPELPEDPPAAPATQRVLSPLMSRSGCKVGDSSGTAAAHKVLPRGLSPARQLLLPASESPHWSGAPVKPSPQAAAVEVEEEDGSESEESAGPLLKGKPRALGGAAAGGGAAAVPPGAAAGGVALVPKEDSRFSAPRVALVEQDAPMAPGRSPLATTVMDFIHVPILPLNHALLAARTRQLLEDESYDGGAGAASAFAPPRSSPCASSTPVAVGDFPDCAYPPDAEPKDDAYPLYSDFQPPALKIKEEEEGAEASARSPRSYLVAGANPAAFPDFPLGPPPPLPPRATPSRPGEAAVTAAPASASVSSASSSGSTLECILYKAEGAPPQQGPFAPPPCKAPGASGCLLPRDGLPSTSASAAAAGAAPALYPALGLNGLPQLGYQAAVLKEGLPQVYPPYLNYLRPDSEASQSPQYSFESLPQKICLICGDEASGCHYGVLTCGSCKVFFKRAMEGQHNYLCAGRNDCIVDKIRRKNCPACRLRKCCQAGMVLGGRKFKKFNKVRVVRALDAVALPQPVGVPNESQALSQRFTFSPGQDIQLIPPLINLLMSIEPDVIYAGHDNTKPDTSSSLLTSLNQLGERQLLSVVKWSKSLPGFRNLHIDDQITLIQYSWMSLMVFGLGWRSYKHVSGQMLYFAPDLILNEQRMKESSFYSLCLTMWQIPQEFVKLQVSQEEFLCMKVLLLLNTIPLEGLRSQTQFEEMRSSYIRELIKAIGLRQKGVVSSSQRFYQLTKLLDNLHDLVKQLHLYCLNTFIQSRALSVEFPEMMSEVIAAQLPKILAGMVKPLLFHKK
# Estrogen receptor (Homo sapiens), sequence (P03372 whole entry, looked up): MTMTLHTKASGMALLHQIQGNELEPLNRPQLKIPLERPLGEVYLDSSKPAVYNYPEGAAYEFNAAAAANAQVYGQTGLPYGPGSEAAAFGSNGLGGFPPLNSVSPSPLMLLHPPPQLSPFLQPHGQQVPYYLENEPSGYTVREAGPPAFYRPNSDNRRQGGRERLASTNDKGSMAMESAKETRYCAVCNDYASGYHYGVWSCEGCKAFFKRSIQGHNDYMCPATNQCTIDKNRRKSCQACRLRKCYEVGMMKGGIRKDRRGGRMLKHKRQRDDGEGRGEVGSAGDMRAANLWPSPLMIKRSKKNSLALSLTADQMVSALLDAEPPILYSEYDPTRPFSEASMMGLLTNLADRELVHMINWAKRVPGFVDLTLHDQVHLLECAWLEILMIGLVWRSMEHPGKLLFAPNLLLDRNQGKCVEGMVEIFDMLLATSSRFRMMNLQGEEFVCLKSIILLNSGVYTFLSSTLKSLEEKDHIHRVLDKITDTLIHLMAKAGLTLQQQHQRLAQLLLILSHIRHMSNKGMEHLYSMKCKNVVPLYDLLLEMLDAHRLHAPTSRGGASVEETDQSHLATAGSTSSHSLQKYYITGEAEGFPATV
smiles,measurement,setting,value
CO/N=C(/C(=O)N[C@@H]1C(=O)N2C(C(=O)O)=C(Cn3nnc(C)n3)CS[C@H]12)c1csc(N)n1,outcome,[1],inactive
same,outcome,[2],inactive
same,Potency,[3],inactive
same,Potency,[4],inactive
same,Potency,[5],inactive
same,Potency,[6],inactive
same,Potency,[7],inactive
same,outcome,[8],inactive
Nc1cc(S(=O)(=O)O)ccc1S(=O)(=O)O,outcome,[1],inactive
same,outcome,[2],inactive
same,outcome,[9],inactive
same,Potency,[3],inactive
same,Potency,[5],inactive
same,Potency,[6],inactive
same,outcome,[8],inactive
NS(=O)(=O)c1cc2c(cc1Cl)NC(C(Cl)Cl)NS2(=O)=O (configuration not stated),outcome,[1],inactive
same,outcome,[2],inactive
same,Potency,[3],inactive
same,Potency,[4],inactive
same,Potency,[5],inactive
same,Potency,[6],inactive
same,Potency,[7],inactive
same,outcome,[8],inactive
CCCCCCCCCCCCCCCCI,"activity change, negative = cytotoxicity",[1],-0.0745% [at 19 µM]
same,cAMP activity change,[2],5% [at 18.9 µM]
same,"activity change, negative = inhibition",[9],-4.61% [at 19 µM]
same,"activity change, negative = cytotoxicity",[3],-3.61% [at 19 µM]
same,activation,[4],0.0661% [at 19 µM]
same,"activity change, negative = inhibition",[5],-3.13% [at 18.9 µM]
same,"activity change, negative = cytotoxicity",[6],17.5% [at 18.9 µM]
same,"activity change, negative = cytotoxicity",[7],-9.05% [at 19 µM]
same,"viability change, negative = cytotoxic",[8],-2.44% [at 15.8 µM]
O=S(=O)(O)SSS(=O)(=O)O,outcome,[1],inactive
same,outcome,[2],inactive
same,Potency,[3],inactive
same,Potency,[4],inactive
same,Potency,[5],inactive
same,Potency,[6],inactive
same,Potency,[7],inactive
same,outcome,[8],inactive
CN[C@@H]1[C@@H](O)[C@@H](O[C@@H]2[C@H](O)[C@H](O[C@H]3OC(CN)=CC[C@H]3N)[C@@H](N)C[C@H]2N)OCC1(C)O (some centres not stated),outcome,[1],inactive
same,outcome,[2],inactive
same,outcome,[9],inactive
same,Potency,[3],inactive
same,Potency,[4],inactive
same,Potency,[5],inactive
same,Potency,[6],inactive
same,Potency,[7],inactive
same,outcome,[8],inactive
CC(C)COC(=O)COc1ccc(Cl)cc1Cl,outcome,[1],inactive
same,outcome,[2],inactive
same,outcome,[9],inactive
same,Potency,[3],inactive
same,Potency,[4],inactive
same,Potency,[5],inactive
same,Potency,[6],inactive
same,Potency,[7],inactive
same,outcome,[8],inactive
SCCSCCS,outcome,[1],inactive
same,outcome,[2],inactive
same,outcome,[9],inactive
same,Potency,[3],inactive
same,Potency,[4],inactive
same,Potency,[5],inactive
same,Potency,[6],inactive
same,Potency,[7],inactive
same,outcome,[8],inactive
NS(=O)(=O)c1ccccc1OC(F)(F)F,outcome,[1],inactive
same,Potency,[3],inactive
same,Potency,[4],inactive
same,Potency,[5],inactive
same,Potency,[6],inactive
same,Potency,[7],inactive
same,outcome,[8],inactive
C[C@H]1O[C@H](O[C@H]2[C@H](O)[C@@H](O)[C@@H](O[C@H]3[C@H](O)[C@@H](O)[C@H](O)O[C@@H]3CO)O[C@@H]2CO)[C@H](O)[C@@H](O)[C@@H]1N[C@H]1C=C(CO)[C@@H](O)[C@H](O)[C@H]1O,outcome,[1],inactive
same,Potency,[3],inactive
same,Potency,[4],inactive
same,Potency,[5],inactive
same,Potency,[6],inactive
same,outcome,[8],inactive
Nc1c(NC/C=C\COc2cc(CN3CCCCC3)ccn2)c(=O)c1=O,"activity change, negative = cytotoxicity",[1],0.149% [at 19 µM]
same,"activity change, negative = inhibition",[9],-4.41% [at 19 µM]
same,activation,[4],1.78% [at 19 µM]
same,"activity change, negative = inhibition",[5],9.62% [at 18.9 µM]
same,"activity change, negative = cytotoxicity",[6],4.14% [at 18.9 µM]
same,"activity change, negative = cytotoxicity",[7],-2.25% [at 19 µM]
same,"viability change, negative = cytotoxic",[8],0.148% [at 15.8 µM]
CNCc1ccccc1,outcome,[1],inactive
same,Potency,[3],inactive
same,Potency,[4],inactive
same,Potency,[5],inactive
same,Potency,[7],inactive
same,outcome,[8],inactive
Cc1ccc2c(c1)c1c3n2CCNC3CCC1 (configuration not stated),outcome,[2],inactive
same,outcome,[9],inactive
same,Potency,[3],inactive
same,Potency,[4],inactive
same,Potency,[5],inactive
same,outcome,[8],inactive
C=COCCOCCOC=C,outcome,[1],inactive
same,Potency,[3],inactive
same,Potency,[4],inactive
same,Potency,[5],inactive
same,Potency,[6],inactive
same,Potency,[7],inactive
same,outcome,[8],inactive
COc1ccc(N=Nc2cc(C)c(N=Nc3ccc(S(=O)(=O)O)cc3)cc2OC)cc1,outcome,[1],inactive
same,outcome,[2],inactive
same,Potency,[3],27.3 µM (active)
same,Potency,[4],inactive
same,Potency,[6],inactive
same,Potency,[7],inactive
same,outcome,[8],inactive
Oc1ccccc1Cc1ccccc1O,outcome,[10],inactive
same,Potency,[3],inactive
same,Potency,[5],27.3 µM (active)
same,outcome,[8],inactive
C=C(C)C(=O)OC,outcome,[1],inactive
same,Potency,[3],inactive
same,Potency,[4],inactive
same,Potency,[5],inactive
same,Potency,[6],inactive
same,Potency,[7],inactive
same,outcome,[8],inactive
COc1cc(C=O)ccc1OC(=O)C(C)C,outcome,[1],inactive
same,outcome,[9],inactive
same,Potency,[3],inactive
same,Potency,[4],inactive
same,Potency,[5],inactive
same,Potency,[6],inactive
same,outcome,[8],inactive
Cc1ccccc1N1CCN(CCc2nnc3n2CCCC3)CC1,outcome,[1],inactive
same,outcome,[9],inactive
same,Potency,[3],inactive
same,Potency,[4],inactive
same,Potency,[5],inactive
same,Potency,[6],inactive
same,outcome,[8],inactive
CCOc1ccc(NC(=O)OC(C)C)cc1OCC,outcome,[1],inactive
same,Potency,[3],inactive
same,Potency,[4],inactive
same,Potency,[5],inactive
same,outcome,[8],inactive
C1=CCC(c2ccccc2)CC1 (configuration not stated),outcome,[1],inactive
same,outcome,[9],inactive
same,Potency,[3],inactive
same,Potency,[4],inactive
same,Potency,[5],inactive
same,Potency,[6],inactive
same,outcome,[8],inactive
CCC1Nc2cc(Cl)c(S(N)(=O)=O)cc2S(=O)(=O)N1 (configuration not stated),outcome,[1],inactive
same,outcome,[2],inactive
same,Potency,[3],inactive
same,Potency,[4],inactive
same,Potency,[6],inactive
same,outcome,[8],inactive
O=C1NC2NC(=O)NC2N1 (configuration not stated),outcome,[1],inactive
same,outcome,[9],inactive
same,Potency,[3],inactive
same,Potency,[4],inactive
same,Potency,[5],inactive
same,Potency,[6],inactive
same,outcome,[8],inactive
CCCCC(CC)C(=O)OC(C)C (configuration not stated),outcome,[1],inactive
same,Potency,[3],inactive
same,Potency,[4],inactive
same,Potency,[5],inactive
same,Potency,[6],inactive
same,Potency,[7],inactive
CCNC(=O)/C=C/c1cccc(Br)c1,outcome,[1],inactive
same,outcome,[9],inactive
same,Potency,[3],inactive
same,Potency,[4],inactive
same,Potency,[5],inactive
same,Potency,[6],inactive
same,Potency,[7],inactive
same,outcome,[8],inactive
